The values that follow come from PubChem BioAssay AID2417 (National Center for Advancing Translational Sciences (NCATS), 2010).

In all, about 140,000 compounds went through this assay and about 4,300 (3.1%) were called active. Roughly 21% stayed inconclusive and do not appear here. The entries come from a sample that favours actives as a whole. Values without a mark were called inactive.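 How the source made its calls: active means readout at or below -70, meaning at least 70% loss of cells showing the perinucleolar compartment, a nuclear body marking cancer cells; inconclusive means readout between -30 and a set limit; inactive means the rest.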

The nature of this experiment: High Content Assay for Compounds that inhibit the Assembly of the Perinucleolar Compartment.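 Further: plate controls were DMSO wells for no effect and camptothecin positive control wells for full effect.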 As to conditions: PC3M PTB-GFP, PNC prevalence imaging, 16 h; at 10 µM; hits give low values. The text has this:
High Content Assay for Compounds that inhibit the Assembly of the Perinucleolar Compartment NIH Chemical Genomics Center [NCGC] NIH Molecular Libraries Probe Centers Network [MLPCN] MLPCN Grant: MH082371-01A2 Assay Submitter (PI): Sui Huang, Northwestern University, Feinberg School of Medicine, Cell and Molecular Biology, Chicago, Illinois. The perinucleolar compartment (PNC) is a non-membrane-bound nuclear subdomain that is associated with but structurally distinct from the nucleolus. The PNC is a heritable trait, in which the number of PNCs per cell in daughter cells often mimics that of their mother cells. The PNC is heterogeneous in shape, is stable through interphase, disassembles during mitosis, and reassembles in early G1. The PNC is concentrated with newly synthesized RNA polymerase III (pol III) RNAs (MRP RNA, RNAse P H1 RNA, hY RNAs[hY1, 2, 5], Alu RNA, and SRP [7SL] RNA) and RNA binding proteins (nucleolin, PTB, CUG-BP, KSRP, Raver1, Raver2, and Rod). […] Extensive in vitro studies have shown that the PNC is unique to tumor cells and preferentially forms in tumor cells derived from solid tissues. Examination of cancer cell lines from various origins and malignant capacities has shown that PNC prevalence correlates with the malignancy of tumors and has the potential to be developed as a pan-cancer prognostic marker. […] Although the PNC is associated with a DNA locus and a handful of components have been identified, much remains to be investigated regarding the structure and function of the PNC and its mechanistic link to cancer. We have previously shown that PNC prevalence reduction is a valid strategy to identify compounds that can be used to study the structure and function of the PNC. It is necessary, however, to create a screening platform that is able to test a large number of compounds in an automated fashion. Here we report the development and robustness of an automated whole-cell phenotypic image-based screening assay that is capable of identifying such compounds.
PNC High Content Imaging Assay Procedure: 1. Cells at a density of 75-90% confluency in T175 flasks were harvested using 7 ml TrypLE Express cell dissociation reagent. After dissociation (5 minutes room temperature incubation) 10 ml of complete media was added to the TrypLE/cell suspension. The liquid was transferred to a 50 ml Conical tube and cells were pelleted at 1000 RPM for 5 min. Supernatant was removed and cells were resuspended to a final density of 150-200 cells/ul in complete media. 2. Cells were plated in 5 ul volume (750-1000 cells/well) into 1536 well Black uclear Aurora Low Base plates and allowed to recover and adhere at 37 C in a humidified 5% CO2 incubator for 4 hours. 3. After 4 hour incubation, compound libraries (23 nl of […] in columns 5-48) were transferred to the plates in duplicate using a 1536 well pintool. Camptothecin positive control (59 uM final) was added to column 2 and 1:3 dilutions of camptothecin was added to column 3. DMSO negative controls were present in columns 1 and 4. 4. After a 16 hour incubation in the 37 C incubator, cells were fixed by the addition of 4 ul of 6% EM grade paraformaldehyde (containing 0.1% triton X 100) directly to the cells. The plates were incubated at room temperature for 20 minutes. The liquid was removed using a 32 channel Kalypsys aspirator and the fixed cells were washed twice with 5 ul PBS followed by a final addition of 5 ul PBS containing 1 ug/ml Hoechst 33342. 5. Fixed plates were sealed and sotred at 4C until imaged. 6. Plates were imaged on an InCell 1000 automated microscope using a 20 x objective, a standard FITC filter set, no camera binning, and an exposure time of ~100-150 msec/well. 7. Data analysis. PNC prevalence was determined using the Multitarget analysis module from InCell Workstation software (V3.5 ) and analysis was run on a quad core workstation using the Incell Developer Toolbox (V1.7). […]
For the compound `COc1ccc(NC(=O)c2sccc2SCC#N)cc1`, the activity change (PNC), negative = inhibition was -88.1% (active).

Take `CSc1ccccc1NC(=O)Cc1ccc(Br)cc1`: the activity change (PNC), negative = inhibition was 27%.

For the compound `Cn1c(=O)[nH]c(=O)c2c1nc(NCCCn1ccnc1)n2Cc1cccc(Br)c1`, the activity change (PNC), negative = inhibition is -100% (active).

As to `COc1ccc(-c2cc(C(=O)NC(Cc3c[nH]c4ccccc34)C(=O)O)c(C)o2)cc1OC` (stereo unspecified), the activity change (PNC), negative = inhibition was 41%.

With `C=CCn1c(SCC(=O)c2ccc(Br)cc2)nnc1C(C)NC(=O)Cc1ccc(OC)cc1` (stereo unspecified), the activity change (PNC), negative = inhibition was 11.4%.

With `O=C(Nc1cccc(Cl)c1)Nc1ccccc1NS(=O)(=O)c1cccs1`, the activity change (PNC), negative = inhibition was -1.43%.

For `COc1ccc(Nc2cc(C)nc(-n3nc(C)cc3C)n2)cc1`, the activity change (PNC), negative = inhibition is -93.3% (active).

In the case of `Cc1ccc(NC(=O)c2sccc2C)cc1[N+](=O)[O-]`, the activity change (PNC), negative = inhibition is -105% (active).

Turning to `O=C1NC(c2ccccc2)CCC1(Cl)Cl` (stereo unspecified), the activity change (PNC), negative = inhibition is -7.09%.

`CSc1ccccc1NC(=O)c1cc(C2CC2)on1`: the activity change (PNC), negative = inhibition is -108% (active).

Turning to `CC(=O)Nc1ccc(S(=O)(=O)N2CCN(c3ccc([N+](=O)[O-])c(NCCN4CCOCC4)c3)CC2)cc1`, the activity change (PNC), negative = inhibition is -13.1%.

In the case of `Cc1ccc(N(C(=O)C(F)(F)F)C(C(=O)NC2CCCCC2)c2ccncc2)cc1C` (stereo unspecified), the activity change (PNC), negative = inhibition was 0.653%.

With `CCCCOC(=O)Nc1nccs1`, the activity change (PNC), negative = inhibition was 243%.

On to `FC(F)(F)c1cc(-c2ccco2)nc(N2CCOCC2)n1`, for which the activity change (PNC), negative = inhibition is 27.9%.

With `CCCc1cc(-c2nc(-c3ccc(C)cc3)cs2)ccn1`, the activity change (PNC), negative = inhibition was 10.4%.

Regarding `Cc1cc(C)n(-c2cc(Oc3ccccc3)ncn2)n1`, the activity change (PNC), negative = inhibition was 61.7%.

With `O=C(C(Cl)Cl)N1CCN(c2ccccn2)CC1`, the activity change (PNC), negative = inhibition is 42.3%.

With `O=[N+]([O-])c1ccccc1SNc1ccccn1`, the activity change (PNC), negative = inhibition was -0.121%.

With `O=C(OCC(O)C(O)COC(=O)c1ccccc1)c1ccccc1` (stereo unspecified), the activity change (PNC), negative = inhibition was -83.5% (active).

For `COc1ccc(N2C(=O)CC(SC(C)C)C2=O)cc1` (stereo unspecified), the activity change (PNC), negative = inhibition was 36.9%.

Regarding `NC(=O)CCC(NS(=O)(=O)c1ccc(Cl)cc1)C(=O)NCc1ccccc1Cl` (stereo unspecified), the activity change (PNC), negative = inhibition was -7.93%.

Consider `COc1ccccc1N(C(=O)Cn1nnc2ccccc21)C(C(=O)NCc1ccco1)c1ccc(C)o1` (stereo unspecified), for which the activity change (PNC), negative = inhibition was 20.9%.

With `CCN(CC)CCNC(=O)Cn1cnc2sc(C)c(S(=O)(=O)N3CCOCC3)c2c1=O`, the activity change (PNC), negative = inhibition is -100% (active).

On to `O=C(NC(=S)Nc1ccc2oc(=O)ccc2c1)c1ccc(-c2cccc(Cl)c2Cl)o1`, for which the activity change (PNC), negative = inhibition was -8.36%.

`COc1ccc(-n2c(C)cc(C(=O)CN3C(=O)NC4(CCc5ccccc54)C3=O)c2C)cc1` (stereo unspecified): the activity change (PNC), negative = inhibition was -15%.

Take `Cc1ccc(S(=O)(=O)N(C)C)cc1NC(=O)COC(=O)c1c(C)noc1C`: the activity change (PNC), negative = inhibition is -21.3%.

As for `Cc1cc(Cl)c(S(=O)(=O)N(C)C)cc1OCC(N)=O`, the activity change (PNC), negative = inhibition is -29.4%.

Regarding `CC(=O)NC1=NN(C(C)=O)C(C)(CCS(=O)(=O)c2ccc(Cl)c(Cl)c2)S1` (stereo unspecified), the activity change (PNC), negative = inhibition is 72.1%.

Turning to `CC(=O)CCC(=O)c1ccc2ccccc2c1`, the activity change (PNC), negative = inhibition is 36.3%.

Consider `Cn1nnnc1SCC(=O)N1CCN(C(c2ccccc2)c2ccccc2)CC1`, for which the activity change (PNC), negative = inhibition was -100% (active).

On to `Cc1ccc(NC(=O)CCC(=O)N/N=C/c2ccco2)c(C)c1`, for which the activity change (PNC), negative = inhibition was -23.4%.

With `C=CCNC(=O)/C(=C\c1cccc([N+](=O)[O-])c1)NC(=O)c1ccccc1`, the activity change (PNC), negative = inhibition is 48.8%.

Take `Cc1ccc(S(=O)(=O)N2CC(=O)Nc3ccccc32)cc1C`: the activity change (PNC), negative = inhibition was 5.54%.

Regarding `COC(=O)Cc1ccc(OCC(=O)Nc2ccc(OC(F)(F)F)cc2)cc1`, the activity change (PNC), negative = inhibition was -17.1%.

As to `COc1ccc(CNC(=O)CCCn2nc(C)c([N+](=O)[O-])c2C)cc1`, the activity change (PNC), negative = inhibition was 1.72%.

Consider `COc1cccc(NC(=O)CC(c2ccc(OC(C)C)cc2)c2ccccc2OC)c1` (stereo unspecified), for which the activity change (PNC), negative = inhibition was 21%.

Regarding `CCCCCC(=O)Nc1ccc(S(=O)(=O)Nc2ccc(Cl)nn2)cc1`, the activity change (PNC), negative = inhibition is 31.2%.

On to `CCc1ccc2c(c1)C(c1ccc([N+](=O)[O-])cc1)=NNC(c1ccccc1)=N2`, for which the activity change (PNC), negative = inhibition was 34.2%.

With `N#Cc1ccc(N2Cc3ccccc3/C2=N/C(=O)Nc2ccc(Cl)cc2)cc1`, the activity change (PNC), negative = inhibition was 16.1%.

In the case of `CCCCOc1ccc(CSC(=N)N)cc1[N+](=O)[O-]`, the activity change (PNC), negative = inhibition is -6.06%.

As to `CCCCN(Cc1ccccc1)C(=O)C1CCN(Cc2sccc2C)CC1`, the activity change (PNC), negative = inhibition was 30.3%.

For `COc1cc(NC(=O)c2cc([N+](=O)[O-])ccc2Br)ccc1NC(=O)c1ccco1`, the activity change (PNC), negative = inhibition is 38.2%.

As to `O=C(CCc1ccccc1)Nc1nn[nH]n1`, the activity change (PNC), negative = inhibition was 50.3%.

Regarding `CCc1ccc(C2C(C#N)=C(N)N(N(C)C)C3=C2C(=O)CCC3)s1` (stereo unspecified), the activity change (PNC), negative = inhibition is 36.4%.

Regarding `COc1ccccc1NC1=NC(c2ccc(Cl)cc2)N=C(N)N1` (stereo unspecified), the activity change (PNC), negative = inhibition is -92.7% (active).

With `Cc1cc(C)nc(SC2CCCCC2NS(=O)(=O)c2ccc(Cl)cc2)n1` (stereo unspecified), the activity change (PNC), negative = inhibition is -107% (active).
